The assay is described as follows: qHTS Assay for Identifying a Potential Treatment of Ataxia-Telangiectasia: Hit Validation.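 Further: phospho-KAP1 level by AlphaLISA as a proxy for ATM-like kinase activity.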 In a few lines:
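hTERT-immortalized A-T patient fibroblasts (F2112) were dosed at up to 76.7 uM final for 60 min at 37C. After a further 30 min incubation, cells were lysed, and phospho-KAP1 was detected by AlphaLISA after 6 hr at 25C.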
On the technique in general: qHTS replaces the single test concentration by a dilution series.

SMILES strings stand for the structures. Inconclusive results are not listed. Entries that show only a call come without a potency. Calls of active or inactive are those of the source. The call rests on the fitted dose curve; in most records, active means well fitted activation curve with a large enough effect; inconclusive means small, poorly fitted or top-dose-only effect; inactive means no such curve, though single readings can be large or run the other way.

Regarding `CC(C)C1CC(CCN)(c2ccccc2)CCO1` (stereo not given), the Potency entry was “inactive”. Turning to `CCC(C)N1C(=S)SC(C)(C)C1N(O)C(=O)NC1CCCCC1` (stereo not given), the Potency entry was “inactive”. As for `C=CCOC(=O)C1=C[C@H](c2coc3ccccc3c2=O)C[C@H](OCc2ccc(CO)cc2)O1`, the entry is “inactive”; as for `COCCCNC(=O)c1c[nH]c2ccc(S(=O)(=O)N(C)c3ccccc3C)cc2c1=O`, “inactive”. Take `OC(CN1CCCCC1)Cn1c2ccc(Cl)cc2c2cc(Cl)ccc21` (stereo not given): the Potency result was “inactive”.

In the case of `COc1ccc(N2CCN(C(=O)c3cc4cc(Cl)ccc4[nH]3)CC2)cc1`, the Potency entry is “inactive”. On to `COc1cc(CCC(C)NCc2ccccc2)ccc1O` (stereo not given), for which the Potency result is “inactive”. With `COc1cc(C(=O)NCCC(=O)NCCCN2CCCCC2)cc(OC)c1OC`, the Potency entry is “inactive”. As to `COc1cccc(CNCc2ccc(OC)c3ccccc23)c1OC`, the Potency result is “inactive”.

Turning to `COc1ccc(-c2csc(-c3ccc(O)cc3)n2)cc1`, the Potency result was “inactive”. The entry for `CC1=C/C(=C\C=C(C#N)C#N)N(C)c2ccccc21` is “inactive”; for `CCc1oc(C(=O)OC)cc1CSC(=N)N` it is “inactive”. As for `Cc1ccc(-c2noc(CCC(=O)NC3CCN(Cc4ccccc4)CC3)n2)cc1`, the Potency entry was “inactive”. `Cc1cc(C)c2c(Cn3ccnc3)cc(=O)oc2c1`: the Potency entry was “inactive”. With `O=C1C2C3C=CC(CC3)C2C(=O)N1c1cccc(Br)c1` (stereo not given), the Potency entry is “inactive”. Take `COc1ccc(C(=O)CSc2nc3ncccc3[nH]2)cc1OC`: the Potency entry is “inactive”. For `N#Cc1c(-c2ccccc2)cc(-c2ccccc2)[nH]c1=O`, the Potency result was “inactive”.

Take `Cc1ccccc1S(=O)(=O)Oc1ccc2ccc(O)cc2c1`: the Potency result is “inactive”. As for `OC1(CC#CCN2CCCCC2)c2ccccc2-c2ccccc21`, the entry is “inactive”; as for `Cc1ccc(C2(C)NC(=O)N(CC(=O)Nc3ccccc3N3CCCC3)C2=O)cc1` (stereo not given), “inactive”.

Values taken from PubChem BioAssay AID493192 (National Center for Advancing Translational Sciences (NCATS), 2011).
